Assay outcomes (PubChem BioAssay)
Rows were chosen to be rich in hits. Some 8% of all compounds tested hit in one or more screens of this group.
KB-3-1 tox: kills parental KB-3-1 adenocarcinoma cells. AID 1347075. 1.4% of 400,000 active. KB-3-1 viability, CellTiter-Glo ATP luminescence, 72 h. Potency, µM (highest dose often 46.1 µM), usual class: cytotoxic; note: % is set by controls: 0 for no effect and ±100 for the full control effect; nearly all actives have a fitted effect of over 60% in size
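Parental KB-3-1 adenocarcinoma cells in phenol-red-free DMEM with 10% FBS were pin-treated with compounds at several concentrations, incubated 72 h at 37 °C, and viability read by CellTiter-Glo luminescence; concentration-effect curves were fitted after normalization.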
HT1080NT lethal: kills 2HG-producing HT-1080-NT fibrosarcoma cells. HT-1080-NT fibrosarcoma viability, CellTiter-Glo ATP luminescence, 48 h. 1.6% of 360,000 active. Potency, µM (titrated, usually from 46.1 µM), inactives show top-dose activity, negative = less viability, hits mostly cytotoxic;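 note: NT is the 2HG producing partner of a matched IDH1 knockdown line; 0% = DMSO-treated cells and -100% = media-only wells without cells; nearly all actives have a fitted effect of over 55% in size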
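HT-1080-NT fibrosarcoma cells (2HG-overproducing), 750 cells/well in RPMI with 5% FBS, dosed after 2 h and incubated 48 h at 37C. CellTiter-Glo luminescence normalized to DMSO and no-cell wells; concentration-response curves fitted and classed.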
KB-V1 cytotox: kills drug-selected multidrug resistant KB-V1 cells. 3.4% of 400,000 active. KB-V1 MDR cells viability, CellTiter-Glo, 72 h. Potency, µM (highest dose often 46.1 µM), actives largely listed as cytotoxic; note: % is set by controls: 0 for no effect and ±100 for the full control effect; nearly all actives have a fitted effect of over 60% in size
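Following 72 h at 37 degrees C with compound, KB-V1 cell viability was read by CellTiter-Glo luminescence, medium being phenol-red-free DMEM plus 10% FBS; concentration-response parameters came from normalized, curve-fitted qHTS data.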
MCF10A rereplic: inducers of DNA re-replication in MCF 10A breast cells; Potency, µM (titrated, usually from 46.1 µM), without a hit: top-dose activity, positive = re-replication, usual class: activators; MCF 10A DNA re-replication, Hoechst nuclear intensity, 48 h; AID 624296; 2.9% of 350,000 active; note: % of control where 0% means no effect; nearly all actives have a fitted effect of over 50% in size
HT1080 IDH1KD tx: toxicity to HT-1080 IDH1 knockdown cells (counter line); HT-1080 IDH1 knockdown viability, ATP luminescence, 48 h; Potency, µM (highest dose often 46.1 µM), inactives show at the highest dose activity, negative = toxicity, most hits filed as cytotoxic; 2% of 360,000 active; AID 686971;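 note: 0% = DMSO wells and -100% = cell-free medium wells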
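Viability of IDH1-knockdown HT-1080 fibrosarcoma cells was assessed by CellTiter-Glo after 48 h at 37 °C with titrated compound; concentration-effect curves were classified by fit quality and response size.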
SW480 rereplic: induces DNA re-replication in SW480 colon adenocarcinoma cells; SW480 DNA re-replication, Hoechst DNA content imaging, 48 h; Potency, µM (highest dose often 46.1 µM), without a hit: top-dose re-replication activation, hits mostly activators; 1.8% of 340,000 active; AID 624297; note: % of control where 0% means no effect; nearly all actives have a fitted effect of over 55% in size
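250 cells/well; 23 nL cpd via pin tool; 48 hr, 37 C, 5% CO2; Hoechst 40 min; imager read of total nuclear intensity, ex 405/em 500-530 nm.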
An asterisk follows results filed as active; i = inactive; u = inconclusive; x = no result given; [ ] = remark or other dose. Calls come from the whole dose curve; as a rule, active = well fitted curve in the direction sought with a large enough effect; inconclusive = small, poorly fitted or top-dose-only effect, or another doubt; inactive = no such curve, though single readings can be large; an effect the other way counts as inactive or inconclusive. Potency is the fitted concentration of half-maximal effect.

SMILES	KB-3-1 tox	HT1080NT lethal	KB-V1 cytotox	MCF10A rereplic	HT1080 IDH1KD tx	SW480 rereplic
OCC[C@@H]1C[C@H](O)[C@@H](O)[C@@]2(OCCCc3cc(Cl)ccc32)O1	i	0%	i	x	24%	x
Cc1cc(C)c(S(=O)(=O)NCCc2cc3cc(C)c(C)cc3[nH]c2=O)c(C)c1	i	x	i	x	x	x
CCC(C)N(C)Cc1cccc(C2(O)CCN(S(=O)(=O)c3ccc(F)c(C)c3)CC2)c1 (stereo not given)	i	-3%	u	15µM*	0%	u
CCC(C)NCCOCCOc1ccccc1-c1ccccc1 (stereo not given)	i	u	i	18%	u	u
O=C1c2ccccc2C(=O)N1Cc1cnc(N2CCN(c3ccccc3)CC2)s1	u	-20%	u	u	-1%	18µM*
Cc1ccc(N(CC(=O)NC(C)(C)C)C(=O)CS(=O)CC(=O)Nc2ccc(F)cc2)cc1 (stereo not given)	i	-15%	i	2%	2%	3%
O=C(CCN1C(=O)c2ccccc2S1(=O)=O)Nc1ccc(F)c(F)c1F	i	1%	i	19%	19%	-9%
COc1ccc(/C=N/NC(=O)CN(Cc2ccccc2)S(=O)(=O)c2ccc3c(c2)OCCO3)cc1	i	-14%	i	5%	2%	6%
COc1ccccc1CNC(=O)c1cc(S(=O)(=O)N2CCN(c3ccccc3)CC2)ccc1Cl	i	-13%	4.6µM*	0%	-12%	7%
CC(C)N(C(=O)[C@H]1C[C@H](CC(=O)NCCCN(C)C)C(=O)N2CCc3c([nH]c4cc(-c5ccco5)ccc34)[C@]12C)C(C)C	i	u	i	u	u	u
O=C(Nc1cc(F)cc(F)c1)c1ccc(NCCc2ccccc2)c([N+](=O)[O-])c1	i	-23%	i	17%	-18%	-10%
CCCCn1cnc2c([nH]c3cc(OC)ccc32)c1=O	i	24%	u	11%	24%	-3%
CN(C)S(=O)(=O)c1cccc(NC(=O)Cc2ccc(Cl)cc2)c1	i	3%	21µM*	u	2%	-160%
CCOC(=O)c1cc(NC(=O)C2C3CCC(O3)C2C(=O)O)cc(C(=O)OCC)c1 (stereo not given)	i	-5%	23µM*	0%	u	0%
COc1ccc(C(=O)N2CCCC(c3nc(-c4ccc(OC)c(OC)c4)no3)C2)c(OC)c1 (stereo not given)	i	-4%	4.1µM*	10%	-8%	4%
CCc1nnc(N/N=C/c2cccs2)n1N	i	-10%	i	u	-16%	23µM*
CCOc1ccc(NC(=O)CN(C)C(=O)c2cccnc2Sc2ccc(C)cc2C)cc1OCC	i	5%	16µM*	-2%	-12%	-3%
Cc1noc(C)c1COc1ccc(C(=O)N2CCN(S(=O)(=O)c3ccc(Cl)cc3)CC2)cc1	i	-5%	i	4%	0%	2%
CC1Oc2ccccc2N(CC(=O)Nc2ccc3c(c2)OCCO3)C1=O (stereo not given)	i	11%	16µM*	-2%	-24%	-6%
NC(=O)C1CCN(C(=O)c2cccc(S(=O)(=O)N3CCc4ccccc4C3)c2)CC1	i	-7%	i	-17%	0%	-2%
Cc1nn(-c2nnc(NCc3ccccc3)nn2)c(C)c1Br	8.2µM*	-2%	21µM*	15%	11%	111%
CN(C)c1ncc(S(=O)(=O)c2ccc(Cl)cc2)c(-c2ccc(Cl)cc2Cl)n1	u	-5%	18µM*	7%	-14%	-3%
CC(=O)N1c2ccccc2C(=O)C1N1CCN(c2cccc(C(F)(F)F)c2)CC1 (stereo not given)	i	x	u	x	x	x
CCCN(CCC)c1ccc(/C=C/c2ccc3cc(OCC)ccc3n2)cc1	i	8%	i	u	15%	2.1µM*
CC1CCc2c(sc3ncnc(N4CCOCC4)c23)C1 (stereo not given)	i	u	15µM*	18%	u	0%
SMILES	KB-3-1 tox	HT1080NT lethal	KB-V1 cytotox	MCF10A rereplic	HT1080 IDH1KD tx	SW480 rereplic
Cc1csc(NC(=S)NC(=O)c2ccccc2)n1	i	7%	i	-7%	-9%	-6%
CCc1cc(C(=O)Cc2nc3ccccc3s2)c(O)cc1OCC(=O)O	i	22%	i	u	8%	-74%
O=S(=O)(c1ccc(Oc2ccc(Cl)cc2)c(S(=O)(=O)N2CCCCC2)c1)N1CCCCC1	i	12%	3.3µM*	19%	8%	-11%
COc1cc2c(cc1OC)C(c1ccc(F)cc1)N(c1ccc(F)cc1)C(=O)C2 (stereo not given)	i	x	i	x	x	x
CCOC(=O)c1cnc(-n2cc(C)cn2)nc1NCc1ccc2c(c1)OCO2	i	3%	4.1µM*	28%	23%	7%
COCCNCCOc1ccc(C)cc1[N+](=O)[O-]	i	4%	i	-3%	15%	-4%
COc1cc(C2C3C(=O)N(c4ccc(F)cc4)C(=O)C3ON2c2ccccc2)ccc1O (stereo not given)	i	14%	i	14µM*	18%	-4%
COc1ccccc1C(=O)NCC1CCN(c2ccc(S(=O)(=O)N3CCOCC3)cc2)CC1	i	-9%	15µM*	6.5µM*	-24%	2%
c1ccc2c(c1)CCN(C1=Nc3cccc4cccc1c34)C2	i	u	u	8.2µM*	u	u
O=C(CSc1ccccn1)Nc1nc2ccccc2s1	i	-2%	i	4%	-2%	-7%
CCOc1ccc(NC(=O)Nc2cc(C)ccc2F)cc1	i	u	13µM*	7%	u	13%
CC(=O)Oc1ccc(C2=NN(c3ccccc3)C(c3ccccc3)C2)cc1 (stereo not given)	u	16µM*	u	5.8µM*	u	18µM*
CC1=C(c2ccc(C)c(C)c2)S(=O)(=O)N=C1N1CCC(C(=O)NCCc2ccco2)CC1	i	x	i	x	x	x
Cc1ccc(-c2noc(C3CCCN(C(=O)c4cccc(F)c4)C3)n2)cc1 (stereo not given)	i	-11%	i	15%	-8%	-1%
Clc1ccccc1CN(Cc1ccccc1)C(c1cccs1)c1nnnn1C1CCCC1 (stereo not given)	u	-1%	u	-7%	-15%	-1%[9.22 µM]
COc1ccc(NC(=O)c2ccc(C(=O)Nc3ccc(OC)cc3OC)cc2)c(OC)c1	i	12%	i	-7%	5%	5.2µM*
CC1CCN(C(=O)CN2CCSc3ccccc32)CC1	i	x	i	x	x	x
